This passage reports binding signal results from article PMC11006913.

What all share (test): PBM; 200 nM protein, PBS
What all share (settings): dsDNA, one strand shown

In assay [1] the target is VAX1 (Homo sapiens, UniProt Q5SQQ9 86-172).
Assay [2] addresses VAX1 (Homo sapiens, UniProt Q5SQQ9 86-172, T142I).
Assay [3] addresses VAX1 (Homo sapiens, UniProt Q5SQQ9 86-172, K157R).
The target of assay [4] is NKX3-2 (Homo sapiens, UniProt P78367 192-278, P234S).
Assay [5] addresses NKX3-2 (Homo sapiens, UniProt P78367 192-278).

Chain of VAX1 (Homo sapiens, UniProt Q5SQQ9 86-172, T142I) (Q5SQQ9 86-172 T142I): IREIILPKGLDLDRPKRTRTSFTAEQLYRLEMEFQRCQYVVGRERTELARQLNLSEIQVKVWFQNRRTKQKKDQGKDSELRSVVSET
Chain of VAX1 (Homo sapiens, UniProt Q5SQQ9 86-172) (Q5SQQ9 86-172): as the sequence (Q5SQQ9 86-172 T142I) above, with I57T counted along it
Chain of VAX1 (Homo sapiens, UniProt Q5SQQ9 86-172, K157R) (Q5SQQ9 86-172 K157R): as the sequence (Q5SQQ9 86-172 T142I) above, with I57T, K72R counted along it
Chain of NKX3-2 (Homo sapiens, UniProt P78367 192-278) (P78367 192-278): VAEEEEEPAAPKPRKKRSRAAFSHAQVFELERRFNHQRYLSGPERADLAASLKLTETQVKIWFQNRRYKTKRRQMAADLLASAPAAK
Chain of NKX3-2 (Homo sapiens, UniProt P78367 192-278, P234S) (P78367 192-278 P234S): as the sequence (P78367 192-278) above, with P43S counted along it

Turning to CAACGCGG, the binding signal is 7.3 upbm affinity estimate (log intensity, higher = more binding, comparable within an allelic series) in the assay with VAX1 [1]; 7.21 upbm affinity estimate (log intensity, higher = more binding, comparable within an allelic series) in the assay with VAX1 [2]; 7.43 upbm affinity estimate (log intensity, higher = more binding, comparable within an allelic series) with VAX1 [3].

CAAATCTA: the binding signal is 8.78 upbm affinity estimate (log intensity, higher = more binding, comparable within an allelic series) with VAX1 [1] and 8.51 upbm affinity estimate (log intensity, higher = more binding, comparable within an allelic series) in the assay with VAX1 [2].

Regarding ATATGTCC, the binding signal in the assay with VAX1 [1] is 9.38 upbm affinity estimate (log intensity, higher = more binding, comparable within an allelic series); in the assay with VAX1 [2] it was 8.89 upbm affinity estimate (log intensity, higher = more binding, comparable within an allelic series); with VAX1 [3], 9.07 upbm affinity estimate (log intensity, higher = more binding, comparable within an allelic series).

Turning to ATATCGAA, the binding signal with VAX1 [1] was 8.69 upbm affinity estimate (log intensity, higher = more binding, comparable within an allelic series); with VAX1 [2], 8.53 upbm affinity estimate (log intensity, higher = more binding, comparable within an allelic series).

As to TTATGGAA, the binding signal with VAX1 [1] was 9.61 upbm affinity estimate (log intensity, higher = more binding, comparable within an allelic series); with VAX1 [2] it was 9.32 upbm affinity estimate (log intensity, higher = more binding, comparable within an allelic series); in the assay with VAX1 [3], 9.34 upbm affinity estimate (log intensity, higher = more binding, comparable within an allelic series).

Regarding GAGAATCC, the binding signal is 6.95 upbm affinity estimate (log intensity, higher = more binding, comparable within an allelic series) with VAX1 [1]; 7.22 upbm affinity estimate (log intensity, higher = more binding, comparable within an allelic series) in the assay with VAX1 [2]; 7.13 upbm affinity estimate (log intensity, higher = more binding, comparable within an allelic series) with VAX1 [3].

For ATGATGAA, the binding signal with VAX1 [1] is 9.52 upbm affinity estimate (log intensity, higher = more binding, comparable within an allelic series); in the assay with VAX1 [2], 9.3 upbm affinity estimate (log intensity, higher = more binding, comparable within an allelic series); with VAX1 [3] it was 9.22 upbm affinity estimate (log intensity, higher = more binding, comparable within an allelic series).

CCTGCAGA: the binding signal was 7.26 upbm affinity estimate (log intensity, higher = more binding, comparable within an allelic series) in the assay with VAX1 [1]; 7.33 upbm affinity estimate (log intensity, higher = more binding, comparable within an allelic series) in the assay with VAX1 [2]; 7.23 upbm affinity estimate (log intensity, higher = more binding, comparable within an allelic series) in the assay with VAX1 [3].

In the case of CCAATCTA, the binding signal is 9.3 upbm affinity estimate (log intensity, higher = more binding, comparable within an allelic series) with VAX1 [1]; 8.82 upbm affinity estimate (log intensity, higher = more binding, comparable within an allelic series) with VAX1 [2]; 9.11 upbm affinity estimate (log intensity, higher = more binding, comparable within an allelic series) in the assay with VAX1 [3].

As to TAATACCA, the binding signal was 10.2 upbm affinity estimate (log intensity, higher = more binding, comparable within an allelic series) in the assay with VAX1 [1]; 9.86 upbm affinity estimate (log intensity, higher = more binding, comparable within an allelic series) with VAX1 [2]; 9.87 upbm affinity estimate (log intensity, higher = more binding, comparable within an allelic series) with VAX1 [3].

For the sequence ATATTACC, the binding signal in the assay with VAX1 [1] was 11.5 upbm affinity estimate (log intensity, higher = more binding, comparable within an allelic series); with VAX1 [2] it was 11.2 upbm affinity estimate (log intensity, higher = more binding, comparable within an allelic series); with VAX1 [3], 11.4 upbm affinity estimate (log intensity, higher = more binding, comparable within an allelic series).

For the sequence GCGCCGGA, the binding signal was 7.27 upbm affinity estimate (log intensity, higher = more binding, comparable within an allelic series) with VAX1 [1]; 7.29 upbm affinity estimate (log intensity, higher = more binding, comparable within an allelic series) with VAX1 [2]; 7.2 upbm affinity estimate (log intensity, higher = more binding, comparable within an allelic series) with VAX1 [3].

For ATCGTTCA, the binding signal in the assay with VAX1 [1] is 9.46 upbm affinity estimate (log intensity, higher = more binding, comparable within an allelic series); with VAX1 [2], 9.08 upbm affinity estimate (log intensity, higher = more binding, comparable within an allelic series); with VAX1 [3], 9.31 upbm affinity estimate (log intensity, higher = more binding, comparable within an allelic series).

CGACTCCG: the binding signal is 6.81 upbm affinity estimate (log intensity, higher = more binding, comparable within an allelic series) with VAX1 [1]; 7.11 upbm affinity estimate (log intensity, higher = more binding, comparable within an allelic series) with VAX1 [2]; 7.09 upbm affinity estimate (log intensity, higher = more binding, comparable within an allelic series) with VAX1 [3].

With CCGTGAAG, the binding signal is 7.1 upbm affinity estimate (log intensity, higher = more binding, comparable within an allelic series) in the assay with VAX1 [1]; 7.21 upbm affinity estimate (log intensity, higher = more binding, comparable within an allelic series) with VAX1 [2]; 7.02 upbm affinity estimate (log intensity, higher = more binding, comparable within an allelic series) in the assay with VAX1 [3].

Turning to GCCAAGGC, the binding signal is 7.09 upbm affinity estimate (log intensity, higher = more binding, comparable within an allelic series) with VAX1 [1]; 7.33 upbm affinity estimate (log intensity, higher = more binding, comparable within an allelic series) with VAX1 [2]; 6.97 upbm affinity estimate (log intensity, higher = more binding, comparable within an allelic series) with VAX1 [3].

In the case of AGGGCCCT, the binding signal with VAX1 [1] was 7.2 upbm affinity estimate (log intensity, higher = more binding, comparable within an allelic series); with VAX1 [2], 7.19 upbm affinity estimate (log intensity, higher = more binding, comparable within an allelic series); in the assay with VAX1 [3], 7.36 upbm affinity estimate (log intensity, higher = more binding, comparable within an allelic series).

As for CCGGCAGC, the binding signal with VAX1 [1] was 7.15 upbm affinity estimate (log intensity, higher = more binding, comparable within an allelic series); in the assay with VAX1 [2] it was 7.15 upbm affinity estimate (log intensity, higher = more binding, comparable within an allelic series); in the assay with VAX1 [3] it was 7.17 upbm affinity estimate (log intensity, higher = more binding, comparable within an allelic series).

With AGCCTCCG, the binding signal in the assay with VAX1 [1] is 6.91 upbm affinity estimate (log intensity, higher = more binding, comparable within an allelic series); with VAX1 [2], 7 upbm affinity estimate (log intensity, higher = more binding, comparable within an allelic series); with VAX1 [3], 6.91 upbm affinity estimate (log intensity, higher = more binding, comparable within an allelic series).

On to AAGTAGCT, for which the binding signal is 9.67 upbm affinity estimate (log intensity, higher = more binding, comparable within an allelic series) in the assay with VAX1 [1]; 9.41 upbm affinity estimate (log intensity, higher = more binding, comparable within an allelic series) in the assay with VAX1 [2]; 11.8 upbm affinity estimate (log intensity, higher = more binding, comparable within an allelic series) with NKX3-2 [4]; 9.35 upbm affinity estimate (log intensity, higher = more binding, comparable within an allelic series) with VAX1 [3]; 11.9 upbm affinity estimate (log intensity, higher = more binding, comparable within an allelic series) with NKX3-2 [5].

Turning to AATATTGG, the binding signal in the assay with VAX1 [1] is 9.86 upbm affinity estimate (log intensity, higher = more binding, comparable within an allelic series); with VAX1 [2], 9.41 upbm affinity estimate (log intensity, higher = more binding, comparable within an allelic series); with VAX1 [3], 9.62 upbm affinity estimate (log intensity, higher = more binding, comparable within an allelic series).

For AGCCGGTG, the binding signal with VAX1 [1] is 7.24 upbm affinity estimate (log intensity, higher = more binding, comparable within an allelic series); with VAX1 [2], 7.45 upbm affinity estimate (log intensity, higher = more binding, comparable within an allelic series); in the assay with VAX1 [3], 7.26 upbm affinity estimate (log intensity, higher = more binding, comparable within an allelic series).

Turning to ACTAACGA, the binding signal with VAX1 [1] was 9.28 upbm affinity estimate (log intensity, higher = more binding, comparable within an allelic series); with VAX1 [2], 8.88 upbm affinity estimate (log intensity, higher = more binding, comparable within an allelic series); with VAX1 [3], 9.23 upbm affinity estimate (log intensity, higher = more binding, comparable within an allelic series).

For AGGGTCAG, the binding signal with VAX1 [1] was 7.22 upbm affinity estimate (log intensity, higher = more binding, comparable within an allelic series); with VAX1 [2] it was 7.35 upbm affinity estimate (log intensity, higher = more binding, comparable within an allelic series); in the assay with VAX1 [3] it was 7.25 upbm affinity estimate (log intensity, higher = more binding, comparable within an allelic series).

With CCTTCGCC, the binding signal is 7.18 upbm affinity estimate (log intensity, higher = more binding, comparable within an allelic series) in the assay with VAX1 [1]; 7.38 upbm affinity estimate (log intensity, higher = more binding, comparable within an allelic series) with VAX1 [2]; 7.16 upbm affinity estimate (log intensity, higher = more binding, comparable within an allelic series) in the assay with VAX1 [3].

As for ATTATTCC, the binding signal with VAX1 [1] was 10.3 upbm affinity estimate (log intensity, higher = more binding, comparable within an allelic series); with VAX1 [2] it was 10.1 upbm affinity estimate (log intensity, higher = more binding, comparable within an allelic series); with VAX1 [3] it was 10.1 upbm affinity estimate (log intensity, higher = more binding, comparable within an allelic series).

On to CCGGCTTC, for which the binding signal with VAX1 [1] is 6.96 upbm affinity estimate (log intensity, higher = more binding, comparable within an allelic series); with VAX1 [2] it was 7.09 upbm affinity estimate (log intensity, higher = more binding, comparable within an allelic series); in the assay with VAX1 [3] it was 6.93 upbm affinity estimate (log intensity, higher = more binding, comparable within an allelic series).

Take ACAATAAT: the binding signal with VAX1 [1] was 11.2 upbm affinity estimate (log intensity, higher = more binding, comparable within an allelic series); with VAX1 [2] it was 11 upbm affinity estimate (log intensity, higher = more binding, comparable within an allelic series); with VAX1 [3], 10.9 upbm affinity estimate (log intensity, higher = more binding, comparable within an allelic series).
